Screening results from PubChem BioAssay.
KAT2A inh = GCN5L2 (KAT2A) acetyltransferase inhibition; GCN5L2 HAT assay, ThioGlo1 CoA-SH fluorescence; Potency, µM (highest dose often 58.9 µM), for the others: at the top dose activity change, negative = inhibition, actives largely listed as inhibitors; 0.21% of 390,000 active; Q92830; further: on the % scale 0 is the no-effect control and ±100 the full control effect
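Preincubate 20nM GCN5L2 with compound 15 min, RT → add 50uM ThioGlo1 + 75uM H3(1-25) + 70uM acetyl-CoA → read fluorescence 0 and 20 min. Primary qHTS; fluorescent artifacts likely.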
WRN helicase inh-1 = WRN helicase (human) inhibition | Q14191 | WRN helicase unwinding, fluorescent forked duplex, kinetic | Potency, µM (top dose mostly 114 µM), for the others: top-dose activity change, negative = inhibition, usual class: inhibitors | 0.46% of 360,000 active; further: on the % scale 0 is the no-effect control and ±100 the full control effect; nearly all actives have a fitted effect of over 55% in size
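Enzyme (20 nM final) and test compound sit together 15 min at room temperature before substrate addition. Substrate is a single-forked duplex oligonucleotide (100 nM) labelled with fluorophore and quencher, with 2 mM ATP; helicase unwinding raises red fluorescence, read kinetically.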
APE1 inh = blocks human APE1 abasic DNA cleavage. recombinant APE1, TAMRA/BHQ-2 abasic DNA cleavage fluorescence. Potency, µM (doses to about 65.8 µM), for the others: at the highest dose activity change, negative = inhibition, most hits filed as inhibitors. 0.35% of 350,000 active. AID 2517;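 further: plate controls were vehicle for no effect and reference inhibitor for full effect; nearly all actives have a fitted effect of over 55% in size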
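Enzyme (0.75 nM final) and test compound are incubated 15 min at room temperature before adding 50 nM quenched THF abasic-site duplex. Cleavage dequenches TAMRA, followed at 525/598 nm over three reads one minute apart.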
ERG Ets-DNA blk = inhibitors of human ERG Ets domain-DNA interaction; fluorescence polarization, His-ERG Ets domain / labelled DNA; Potency, µM (titrated, usually from 76.9 µM), inactives show at the highest dose FP activity, negative = inhibition, hits mostly inhibitors; 0.028% of 370,000 active; AID 624246; active means well fitted inhibition curve with a large enough effect in the polarisation, with a control signal flat; inconclusive means small, poorly fitted or top-dose-only effect, or effect the other way, or a change in a side signal; inactive means no such curve, though single readings can be large or run the other way; the % refers to the polarisation;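 further: polarization taken with two DNA probes labelled with fluorescein and Texas red; % of control where 0% means no effect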
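His-tagged ERG Ets domain (1 uM in the protein solution; 300mM KCl, 50mM Tris-HCl, 1mM EDTA, 1mM DTT, pH 7.5) received compound, then a probe mix of 5 nM fluorescein-DNA and 100nM Texas-615-DNA. Fluorescence polarization was read for both dyes.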
RECQ1 helicase = RECQ1 (human) helicase inhibition; 0.54% of 240,000 active; Potency, µM (highest dose often 57.3 µM), inactives show at the highest dose activity, negative = inhibition, hits mostly inhibitors; RECQ1 DNA unwinding, red fluorescence kinetic read;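 further: plate controls were vehicle for no effect and no enzyme for full effect; nearly all actives have a fitted effect of over 30% in size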
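RECQ1T1 50 nM; forked duplex (20 bp + 30-nt ss tails) 200 nM, ATP 2 mM final; pH 8.0, 2 mM MgCl2, 2.5 ug/ml poly(dI-dC); 15 min compound preincubation; discontinuous kinetic read over 2 h at RT.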
BLM helicase inh-1 = Bloom syndrome helicase (human) inhibition; P54132; 0.2% of 350,000 active; recombinant BLM DNA unwinding, fluorescence dequenching; Potency, µM (titrated, usually from 56.1 µM), for the others: at the highest dose activity change, negative = inhibition, hits mostly inhibitors; AID 2528;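 further: plate controls were vehicle for no effect and no enzyme for full effect; nearly all actives have a fitted effect of over 35% in size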
WRN helicase inh-2 = confirmation of human WRN helicase inhibitors; Potency, µM (top dose mostly 57.1 µM), for the others: at the highest dose activity, negative = inhibition, actives largely listed as inhibitors; 63% of 610 active; shares compounds with WRN helicase inh-1; WRN helicase DNA unwinding, fluorescence kinetic; further: nearly all actives have a fitted effect of over 65% in size
TO displacement = counter-screen for WRN helicase inhibitors: DNA binding. shares compounds with WRN helicase inh-1. thiazole orange DNA binding displacement, fluorescence. Potency, µM (series often up to 57.1 µM), without a hit: at the highest dose activity change, negative = inhibition, most hits filed as inhibitors. 10% of 610 active;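 further: drop in dye fluorescence marks compound binding to DNA; on the % scale 0 is the no-effect control and ±100 the full control effect; nearly all actives have a fitted effect of over 60% in size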
BLM helicase inh-2 = blocks human BLM helicase in WRN counterscreen; Recombinant BLM helicase DNA unwinding, red fluorescence; 60% of 610 active; Potency, µM (top dose mostly 57.1 µM), inactives show at the highest dose activity change, negative = inhibition, usual class: inhibitors; shares compounds with WRN helicase inh-1; AID 720503; further: nearly all actives have a fitted effect of over 60% in size
Active calls of the source: *; i = inactive; ? = inconclusive; · = not tested or not shown. Shown are actives, neighbours in structure and some others; about 0.88% of the full set was active somewhere. Unless noted, the call rests on the fitted dose curve; in most records, active means well fitted curve in the direction sought with a large enough effect; inconclusive means small, poorly fitted or top-dose-only effect, or another doubt; inactive means no such curve, though single readings can be large; an effect the other way counts as inactive or inconclusive. Potency means the concentration at half of the fitted maximal effect.

SMILES | KAT2A inh | WRN helicase inh-1 | APE1 inh | ERG Ets-DNA blk | RECQ1 helicase | BLM helicase inh-1 | WRN helicase inh-2 | TO displacement | BLM helicase inh-2
CC(Oc1ccccc1Cl)C(=O)Nc1ccc(S(=O)(=O)N2CCN(C)CC2)cc1 (centres undefined) | · | 32µM* | · | 11% | · | · | -20% | -7% | -29%
C=C1CCN(C(Cc2ccccc2)C(=O)NCc2ccccc2)S(=O)(=O)c2ccccc21 (centres undefined) | · | · | -14% | · | 0% | -7% | · | · | ·
N#C/C(=C\c1ccc(O)c(O)c1)C(=O)Nc1cccc2ncccc12 | -22% | 14µM* | 3µM* | 0% | · | 13µM* | 4.3µM* | 12µM* | 1.7µM*
CCc1[nH]c(=O)[nH]c1C(C)S(=O)(=O)c1ccc(C)cc1 (centres undefined) | 2% | ? | -3% | -1% | -3% | -1% | 2% | 1% | ?
Nc1ccc2nc(-c3cccc(-c4nc5ccc(N)cc5[nH]4)c3)[nH]c2c1 | 2% | 40µM* | -7% | 5% | · | ? | ? | 17µM* | ?
O=c1c(C(c2ccc(Br)cc2)c2c(O)nc3n(c2=O)CCCS3)c(O)nc2n1CCCS2 | 1% | -20% | 0% | -2% | -7% | -1% | · | · | ·
C=CCN1C(=O)/C(=C2/Sc3ccccc3N2CCCS(=O)(=O)O)SC1=S | -19% | ? | ? | ? | -14% | -2% | 22µM* | -5% | 22µM*
O=C(Nc1cc(SCC(O)CO)cc([N+](=O)[O-])c1)c1ccc(-n2cnnn2)cc1 (centres undefined) | 2% | ? | 0% | 4% | 0% | -12% | ? | -27% | ?
O=c1c(C(c2ccc(O)cc2)c2c(O)nc3n(c2=O)CCS3)c(O)nc2n1CCS2 | -4% | 15µM* | 1% | -4% | i | -3% | ? | -8% | ?
O=C(O)c1ccccc1NS(=O)(=O)c1ccc(N/N=C/c2cccc(O)c2O)c([N+](=O)[O-])c1 | · | 20µM* | · | · | · | · | 19µM* | 27µM* | 6.1µM*
CC1CCCN(Cc2c(O)ccc3c2O/C(=C\c2ccco2)C3=O)C1 (centres undefined) | -24% | 35µM* | -1% | 0% | -7% | -5% | -9% | 331% | -27%
CCCSc1ncc(Cl)c(C(=O)Nc2ccc(S(=O)(=O)N3CCCCC3C)cc2)n1 (centres undefined) | -5% | · | · | 2% | · | -7% | · | · | ·
CCc1nnc(NC(=O)c2cc(-c3ccc(C)o3)nc3ccccc23)s1 | -28% | ? | 34% | · | · | · | ? | -13% | -5%
Cc1noc(C)c1S(=O)(=O)N(C)C[C@@H]1OCc2cn(nn2)CCCC(=O)N([C@@H](C)CO)C[C@H]1C | · | 2% | · | · | · | · | · | · | ·
O=C(c1cnn2c1NC(=C1CC1)C=C2C(F)F)N(C1CCCCC1)C1CCCCC1 | · | · | -6% | · | · | · | · | · | ·
COc1ccc(C(=O)NCCc2nc3ccccc3[nH]2)cc1 | 17% | · | · | -5% | · | 0% | · | · | ·
COc1cccc(-c2cnc(C(O)c3ccc(Cl)c(F)c3)[nH]2)c1 (centres undefined) | · | 1% | · | · | · | · | · | · | ·
Cc1cccc(OC(C)C(=O)Nc2ccc3c(c2)OCCO3)c1 (centres undefined) | · | -9% | · | 14% | · | · | · | · | ·
CN(C)CCC(=O)C(Cc1ccccc1)c1ccccc1 (centres undefined) | · | 7.9µM* | · | -8% | · | · | -22% | -2% | -18%
